MCF10A rereplic = inducers of DNA re-replication in MCF 10A breast cells; MCF 10A DNA re-replication, Hoechst nuclear intensity, 48 h; Potency, µM (doses to about 46.1 µM), for inactives: at the highest dose activity, positive = re-replication, most hits filed as activators; 350,000 compounds, 2.9% hits; AID 624296; also: % of control where 0% means no effect; nearly all actives have a fitted effect of over 50% in size
HT1080-NT tox = kills 2HG-producing HT-1080-NT fibrosarcoma cells; HT-1080-NT fibrosarcoma viability, CellTiter-Glo ATP luminescence, 48 h; Potency, µM (doses to about 46.1 µM), without a hit: at the top dose activity, negative = less viability, actives largely listed as cytotoxic; 360,000 compounds, 1.6% hits;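 also: NT is the 2HG producing partner of a matched IDH1 knockdown line; 0% = DMSO-treated cells and -100% = media-only wells without cells; nearly all actives have a fitted effect of over 55% in size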
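HT-1080-NT fibrosarcoma cells (2HG-overproducing), 750 cells/well in RPMI with 5% FBS, dosed after 2 h and incubated 48 h at 37C. CellTiter-Glo luminescence normalized to DMSO and no-cell wells; concentration-response curves fitted and classed.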
HT1080 IDH1KD tx = kills HT-1080 cells with IDH1 knockdown | HT-1080 IDH1 knockdown viability, ATP luminescence, 48 h | Potency, µM (top dose mostly 46.1 µM), for inactives: at the top dose activity, negative = toxicity, actives largely listed as cytotoxic | 360,000 compounds, 2% hits | AID 686971;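 also: 0% = DMSO wells and -100% = cell-free medium wells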
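Using the IDH1-knockdown HT-1080 line run in the same batch and compound series as the NT line, viability after 48 h at 37 °C was determined by CellTiter-Glo luminescence and expressed as % activity.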
SW480 rerep = inducers of DNA re-replication in SW480 colon cancer cells; SW480 DNA re-replication, Hoechst DNA content imaging, 48 h; Potency, µM (titrated, usually from 46.1 µM), without a hit: at the top dose re-replication activation, most hits filed as activators; 340,000 compounds, 1.8% hits; AID 624297; also: % of control where 0% means no effect; nearly all actives have a fitted effect of over 55% in size
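Compounds, transferred as 23 nL by pin tool, were incubated with cells for 48 hr; DNA content per nucleus was then quantified by Hoechst staining and fluorescence plate imaging.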
KB-V1 cytotox = KB-V1 MDR subline cytotoxicity | KB-V1 MDR cells viability, CellTiter-Glo, 72 h | Potency, µM (doses to about 46.1 µM), most hits filed as cytotoxic | 400,000 compounds, 3.4% hits | AID 1347076; also: % is scaled to controls: 0 for no effect and ±100 for the full control effect; nearly all actives have a fitted effect of over 60% in size
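Cytotoxicity toward P-gp-expressing KB-V1 cells was determined as loss of CellTiter-Glo luminescence after 72 h at 37 degrees C. Compounds were tested in quantitative HTS format across a concentration range, with curves fitted to normalized data.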
KB-3-1 tox = kills parental KB-3-1 adenocarcinoma cells; KB-3-1 viability, CellTiter-Glo ATP luminescence, 72 h; Potency, µM (doses to about 46.1 µM), actives largely listed as cytotoxic; AID 1347075; 400,000 compounds, 1.4% hits; also: % is scaled to controls: 0 for no effect and ±100 for the full control effect; nearly all actives have a fitted effect of over 60% in size
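Cytotoxicity measured as CellTiter-Glo luminescence after 72 h at 37 C. Compound titrations were pinned onto drug-naive KB-3-1 parental adenocarcinoma cells grown in DMEM with 10% FBS, and normalized data fitted to concentration-response curves.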
An asterisk follows results filed as active; i = inactive; ? = inconclusive; . = no result given; [ ] = remark or other dose. A selection: hits, their analogues and other compounds. The true share with any hit is near 7.9%. Calls follow the shape of the dose curve; as a rule, active = well fitted curve in the direction sought with a large enough effect; inconclusive = small, poorly fitted or top-dose-only effect, or another doubt; inactive = no such curve, though single readings can be large; an effect the other way counts as inactive or inconclusive. Potency is read from the fitted curve at half-maximal effect.

SMILES	MCF10A rereplic	HT1080-NT tox	HT1080 IDH1KD tx	SW480 rerep	KB-V1 cytotox	KB-3-1 tox
CCOC(=O)C1=C(COC(=O)c2ccc(Br)o2)NC(=O)NC1C (configuration not stated)	-3%	-9%	0%	-5%	i	i
COc1cc2c(cc1OC)C(c1cc3cc4c(cc3[nH]c1=O)OCO4)N(C(=O)C(C)C)CC2 (configuration not stated)	8.2µM*	5%	6%[9.24 µM]	?	i	i
Cc1cc(C)c(C)c(OCCCCn2cnc3ccccc3c2=O)c1	?	6%	?	12%	23µM*	i
Cc1cccc(N2CCN(C(C(=O)NCc3ccccc3)c3ccco3)CC2)c1C (configuration not stated)	.	?	?	.	?	i
COc1ccc(-c2nc3ccccc3o2)cc1NC(=O)c1ccc(OCC(C)C)cc1	.	.	.	.	i	i
COc1ccc(CN(C2CCCCC2C)S(=O)(=O)c2ccc(S(=O)(=O)N(C)C)cc2)cc1OC (configuration not stated)	?	-4%	-12%	29%	6.5µM*	i
Cn1nnc2c(N3CCN(c4ccc(F)cc4)CC3)ncnc21	.	.	.	.	i	i
COC(=O)c1[nH]c(C)c(/C(O)=C2\C(=O)C(=O)N(CCN3CCOCC3)C2c2cccs2)c1C (configuration not stated)	7%	14%	24%	-4%	i	i
O=C(Nc1nc2ccccc2[nH]1)c1ccc(F)cc1	2%	0%[9.24 µM]	?	?	?	?
CC(C)(C)c1ccc(C(=O)N2CCCC(c3nc4c(nnn4Cc4cccc(F)c4)c(=O)[nH]3)C2)cc1 (configuration not stated)	.	.	.	.	i	i
C=CCNC(=S)NNC(=O)c1ccc(OCC(C)C)cc1	-2%	?	-25%	18µM*	i	i
CSc1nnc(NC(=O)c2nc(S(=O)(=O)Cc3ccccc3F)ncc2Cl)s1	?	?	21µM*	?	?	?
COc1cccc(CN2c3ccccc3-c3nc(SCC(=O)Nc4cccc(C)c4)ncc3S2(=O)=O)c1	.	.	.	.	i	i
CC(C)(C)NC(=S)Nc1ccc(Nc2ccccc2)cc1	-4%	5.6µM*	6.3µM*	14%	16µM*	?
COc1ccc(/C=C\c2nccc3c2[nH]c2ccccc23)cc1	.	.	.	.	i	i
COc1ccc(N(CC(=O)Nc2ccc3c(c2)OCCO3)S(=O)(=O)c2c(C)noc2C)cc1	?	-3%	?	18%	2.9µM*	?
Cc1ccc(S(=O)(=O)Nc2nc3ccc(N)cc3s2)cc1	-4%	19%	12%	-7%	i	i
CCOc1cc(C=C(C(=O)OC)C(=O)OC)ccc1OCc1ccc([N+](=O)[O-])cc1	0.65µM*	5.8µM*	7.3µM*	15µM*	?	18µM*
Cc1ccc(OCc2cc(C(=O)N(C)Cc3cnn(-c4ccccc4C)c3)no2)cn1	10%	18µM*	21µM*	1%	?	18µM*
Cn1cc(-c2cc3n(n2)CCC(=O)N3CCCC(=O)NCc2ccc(Cl)cc2)c2ccccc21	.	.	.	.	i	i
CC(C)(C)c1ccc(/C=C/C(=O)c2ccc(NC3=NCCCS3)cc2)cc1	18µM*	?	?	?	?	?
O=C(Nc1cccc(NC(=O)c2ccco2)c1)c1ccc2c(c1)OCO2	-26%	-6%	6%	0%	13µM*	i
Cc1ccc(C(=O)NCc2ccc(N3CCN(C(=O)OC(C)(C)C)CC3)cc2)cc1	7%	7%	10%	-10%	3.7µM*	i
CCn1c(C(=O)N2CCCC(C(=O)N3CCN(c4cc(C)ccc4C)CC3)C2)cc2sccc21 (configuration not stated)	.	.	.	.	i	?
COc1ccccc1-n1c(SCC(=O)Nc2ccccc2C)nc(O)cc1=O	-4%	0%	10%	0%	i	i
